Experiment [1] in a line: binders of probe aFSTL3 on microarray, primary screen, stem cell growth factor project, biochemical, small-molecule microarray, fluorescence 635/667 (AID 1064).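 Further: measures binding of the biotinylated anti-FSTL3 antibody to printed compounds.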 Particulars: higher = more signal.
Experiment [2] can be described thus: binders from COS7 lysate, DM2A8 probe, primary screen, torsin A project, cell lysate, small-molecule microarray, fluorescence 635/667 (AID 1065). Particulars: higher = more signal, COS7 lysate expressing mutant human TOR1A.
Experiment [3] in a line: binders of probe aFGF2 on microarray, primary screen, stem cell growth factor project, biochemical, small-molecule microarray, fluorescence 635/667 (AID 1067).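 Further: measures binding of biotinylated aFGF2 protein to printed compounds on slides; z-score merges feature fluorescence and signal-to-noise across triplicate slides.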 Particulars: higher = more signal.
A short description of experiment [4]: binders of probe aFGF10 on microarray, primary screen, stem cell growth factor project, biochemical, small-molecule microarray, fluorescence 635/667 (AID 1071).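 Further: score merges 667 nm spot intensity and signal to noise from triplicate slides.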 Particulars: higher = more signal.
In experiment [5] the target is Neurogenic locus notch homolog protein 2 (Homo sapiens) (UniProt Q04721). The experiment is described as follows: Notch2 binders on small-molecule microarrays, primary screen, biochemical, small-molecule microarray, 635 nm fluorescence, stem cell growth factors (AID 1073). Particulars: Notch2 binding, higher = more signal.
Sequence of Neurogenic locus notch homolog protein 2 (Homo sapiens) (Q04721 whole entry, looked up, canonical isoform): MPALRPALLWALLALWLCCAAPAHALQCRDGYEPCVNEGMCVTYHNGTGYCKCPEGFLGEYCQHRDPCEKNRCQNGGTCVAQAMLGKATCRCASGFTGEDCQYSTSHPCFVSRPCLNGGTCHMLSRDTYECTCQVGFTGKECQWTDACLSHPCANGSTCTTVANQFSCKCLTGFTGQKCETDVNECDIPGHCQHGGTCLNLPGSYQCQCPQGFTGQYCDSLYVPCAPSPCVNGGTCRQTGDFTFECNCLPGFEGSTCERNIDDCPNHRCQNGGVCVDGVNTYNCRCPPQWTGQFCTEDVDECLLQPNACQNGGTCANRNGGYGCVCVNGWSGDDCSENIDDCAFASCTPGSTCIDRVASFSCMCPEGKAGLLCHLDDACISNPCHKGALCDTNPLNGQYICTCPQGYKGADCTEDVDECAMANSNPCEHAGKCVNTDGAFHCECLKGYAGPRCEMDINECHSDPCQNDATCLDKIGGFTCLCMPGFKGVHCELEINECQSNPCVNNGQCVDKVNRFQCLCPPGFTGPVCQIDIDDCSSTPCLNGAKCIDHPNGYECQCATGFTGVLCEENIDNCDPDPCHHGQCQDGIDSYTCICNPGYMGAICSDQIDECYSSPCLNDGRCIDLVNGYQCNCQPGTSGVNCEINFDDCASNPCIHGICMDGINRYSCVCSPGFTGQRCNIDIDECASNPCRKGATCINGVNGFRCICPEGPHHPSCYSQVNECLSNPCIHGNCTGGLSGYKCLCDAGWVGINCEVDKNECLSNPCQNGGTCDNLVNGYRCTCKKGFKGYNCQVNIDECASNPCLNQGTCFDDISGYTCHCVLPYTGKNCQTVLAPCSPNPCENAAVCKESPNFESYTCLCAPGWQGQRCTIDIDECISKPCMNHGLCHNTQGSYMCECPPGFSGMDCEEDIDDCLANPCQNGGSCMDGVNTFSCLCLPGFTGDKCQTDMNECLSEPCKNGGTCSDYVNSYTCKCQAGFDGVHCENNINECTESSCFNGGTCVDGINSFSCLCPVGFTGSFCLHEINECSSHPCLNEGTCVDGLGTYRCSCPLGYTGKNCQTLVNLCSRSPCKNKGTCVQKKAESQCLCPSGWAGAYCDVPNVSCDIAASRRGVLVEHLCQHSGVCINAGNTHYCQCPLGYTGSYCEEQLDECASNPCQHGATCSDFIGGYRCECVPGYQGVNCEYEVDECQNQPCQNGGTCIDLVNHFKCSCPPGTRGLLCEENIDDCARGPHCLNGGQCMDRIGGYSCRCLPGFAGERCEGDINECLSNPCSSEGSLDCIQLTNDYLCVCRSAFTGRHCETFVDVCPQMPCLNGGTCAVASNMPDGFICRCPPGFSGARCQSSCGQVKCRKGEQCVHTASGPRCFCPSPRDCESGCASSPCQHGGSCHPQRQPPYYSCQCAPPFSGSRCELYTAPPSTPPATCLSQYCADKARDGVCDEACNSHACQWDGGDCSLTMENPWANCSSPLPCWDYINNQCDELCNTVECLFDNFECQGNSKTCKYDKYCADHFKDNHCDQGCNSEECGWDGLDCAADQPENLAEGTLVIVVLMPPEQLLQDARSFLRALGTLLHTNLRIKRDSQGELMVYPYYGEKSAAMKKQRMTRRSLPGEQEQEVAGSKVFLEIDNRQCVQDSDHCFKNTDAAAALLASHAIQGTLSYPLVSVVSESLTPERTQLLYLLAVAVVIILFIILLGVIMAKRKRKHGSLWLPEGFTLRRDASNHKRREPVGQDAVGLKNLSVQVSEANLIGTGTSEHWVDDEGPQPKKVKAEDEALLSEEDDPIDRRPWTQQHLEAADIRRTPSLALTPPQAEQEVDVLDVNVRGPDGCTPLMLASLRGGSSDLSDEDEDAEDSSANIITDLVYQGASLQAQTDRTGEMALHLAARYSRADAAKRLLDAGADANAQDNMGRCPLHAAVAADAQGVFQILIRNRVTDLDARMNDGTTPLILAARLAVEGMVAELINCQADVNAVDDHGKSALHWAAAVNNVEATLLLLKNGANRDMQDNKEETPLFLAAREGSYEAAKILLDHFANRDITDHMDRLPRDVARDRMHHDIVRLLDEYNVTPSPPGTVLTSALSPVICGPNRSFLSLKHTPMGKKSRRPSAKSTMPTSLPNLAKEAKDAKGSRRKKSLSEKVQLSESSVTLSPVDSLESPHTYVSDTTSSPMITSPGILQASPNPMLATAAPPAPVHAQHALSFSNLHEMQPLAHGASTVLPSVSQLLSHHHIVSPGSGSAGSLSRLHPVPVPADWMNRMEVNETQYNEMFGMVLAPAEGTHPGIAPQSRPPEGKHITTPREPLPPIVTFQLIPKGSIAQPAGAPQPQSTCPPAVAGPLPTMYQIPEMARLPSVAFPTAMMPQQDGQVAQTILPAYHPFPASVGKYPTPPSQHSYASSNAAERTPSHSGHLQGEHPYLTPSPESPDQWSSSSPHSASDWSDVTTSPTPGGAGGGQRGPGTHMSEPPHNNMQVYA
The target of experiment [6] is Pro-neuregulin-1, membrane-bound isoform (Homo sapiens) (UniProt Q02297). The experiment is described as follows: NRG1 binders on small-molecule microarrays, primary screen, psychiatric disease protein project, biochemical, small-molecule microarray, fluorescence 635/667 (AID 1075).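 Further: score combines 667 nm spot fluorescence with signal to noise.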 Particulars: NRG1 binding, 635 nm fluorescence, higher = more signal.
Sequence of Pro-neuregulin-1, membrane-bound isoform (Homo sapiens) (Q02297 whole entry, looked up, the tested form may be a part, canonical isoform): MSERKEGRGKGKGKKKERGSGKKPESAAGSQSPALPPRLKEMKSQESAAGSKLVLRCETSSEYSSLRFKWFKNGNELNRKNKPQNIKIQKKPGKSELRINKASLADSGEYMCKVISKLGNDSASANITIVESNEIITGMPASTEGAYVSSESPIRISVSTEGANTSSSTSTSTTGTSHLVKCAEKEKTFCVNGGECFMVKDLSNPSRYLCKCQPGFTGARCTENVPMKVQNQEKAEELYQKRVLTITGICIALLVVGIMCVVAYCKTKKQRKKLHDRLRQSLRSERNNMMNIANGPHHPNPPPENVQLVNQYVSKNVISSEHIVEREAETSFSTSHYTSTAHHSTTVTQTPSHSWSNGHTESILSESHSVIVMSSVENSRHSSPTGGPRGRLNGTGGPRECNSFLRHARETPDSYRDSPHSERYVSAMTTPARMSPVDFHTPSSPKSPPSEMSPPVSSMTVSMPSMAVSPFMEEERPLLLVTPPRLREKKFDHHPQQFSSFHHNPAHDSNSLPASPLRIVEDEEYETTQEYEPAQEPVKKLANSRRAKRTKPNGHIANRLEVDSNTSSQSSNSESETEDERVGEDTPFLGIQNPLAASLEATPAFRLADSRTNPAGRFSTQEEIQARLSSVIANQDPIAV
The test system of experiment [7] is Neuregulin-1 EGF-like domain. The experiment in a line: binders of neuregulin-1 EGF-like domain, primary screen, biochemical, small-molecule microarray, 635 nm fluorescence (AID 1081).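 Further: binding of the protein to compounds printed on small-molecule microarray slides.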 Particulars: small-molecule microarray binding, higher = more signal.
Experiment [8] in a line: FRG1 promoter luciferase signal modulators, primary screen, FRG1 inhibition for FSHD, cell-based, C2C12 myotubes, firefly/Renilla luciferase, luminescence (AID 1084). Particulars: higher = more signal, called active from +8 up or from −8 down.
The nature of experiment [9]: binders of probe aFST on microarray, primary screen, stem cell growth factor project, biochemical, small-molecule microarray, fluorescence 635/667 (AID 1086).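 Further: score merges 667 nm fluorescence with signal-to-noise of each printed compound spot.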 Particulars: higher = more signal.
Experiment [10] in a line: binders of probe aHhip on microarray, primary screen, stem cell growth factor project, biochemical, small-molecule microarray, fluorescence 635/667 (AID 1087).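 Further: score merges spot fluorescence at 667nm with spot signal to noise ratio.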 Particulars: higher = more signal.

The source of these data is PubChem BioAssay.

The source made the active and inactive calls.

As to `C=CC[C@]1(C(=O)NCCCOC)N=C(c2ccc(OCCCO)cc2)O[C@H]1c1ccccc1N=[N+]=[N-]`, the composite z-score in experiment [1] is 0.149; in experiment [2] it was -0.0693; in experiment [3], 0.119; in experiment [4], 0.751; in experiment [5] it was 1.39; in experiment [6], 0.94. For the same compound, the composite z-score is 0.989 in experiment [7], 1.18 in experiment [9] and -0.192 in experiment [10]. Also, in [8], the z-score was 0.665 (inactive).
As for `COCCOC(=O)N1C(=O)[C@@]2(c3cc(C#CCCO)ccc31)[C@H](c1ccc(OCCO)cc1)N1[C@H](c3ccccc3)[C@H](c3ccccc3)OC(=O)[C@H]1[C@@H]2C(=O)N1CCN(c2ncccn2)CC1`, the composite z-score is -0.204 in [1]; -0.0161 in experiment [2]; -0.0972 in [3]; 0.281 in experiment [4]; 1.33 in [5]; 0.317 in experiment [6]. Moreover, the composite z-score in experiment [7] stood at 1.23; in [9] it was 0.658; in experiment [10] it was 0.0274. Also, the z-score in experiment [8] is -0.37 (inactive).
For `O=C1[C@H]2C=C(Br)[C@H](C[C@@H]2c2ccccc2)[C@@]12CO2`, the composite z-score is -0.357 in experiment [1]; 0.324 in experiment [2]; -0.0265 in experiment [3]; 0.328 in [4]; 0.299 in experiment [5]; -0.406 in [6]. In addition, the figures for the composite z-score in experiment [7], in [9] and in experiment [10] were 0.57, 0.0322 and -0.0645, respectively. Also, the z-score in [8] is 1.36 (inactive).
As to `CC(C)N1C(=O)[C@@]2(Cc3ccccc31)c1ccccc1C(=O)N(C1CCCCC1)[C@H]2c1ccc(CO)cc1`, the composite z-score was -0.302 in experiment [1]; -0.0937 in [2]; -0.132 in experiment [3]; 0.397 in [4]; 0.184 in experiment [5]; 0.452 in experiment [6]. Moreover, the results for the composite z-score in [7], in experiment [9] and in experiment [10] were 1.24, -0.123 and -0.296, respectively. Further, in [8], the z-score is 0.0117 (inactive).
For `CN(C)C(=O)[C@@]1(Cc2ccccc2CN=[N+]=[N-])N=C(c2ccc(OCCCO)cc2)O[C@H]1c1ccccc1`, the composite z-score in experiment [1] is 0.214; in [2], -0.163; in [3], 0.0575; in experiment [4], 0.663; in experiment [5] it was 0.604; in experiment [6], 1.17. In addition, the composite z-score in experiment [7] is 0.91; in experiment [9], 0.46; in experiment [10], -0.169. Further, the z-score in experiment [8] is -2.25 (inactive).
On to `CC(=O)NCCCC[C@@H]1NC(=O)[C@@H]2C[C@H](C(=O)NCCCCCCNC(=O)CS)[C@H](c3cccc(OCCO)c3)N2C1=O`, for which the composite z-score in experiment [1] is 0.0659; in experiment [2], 0.311; in experiment [3], -0.0212; in experiment [4] it was 0.283; in [5] it was 0.149; in experiment [6], 0.632. For the same compound, the composite z-score was 1.24 in [7], 0.414 in experiment [9] and -0.299 in experiment [10]. The z-score in experiment [8] was 0.743 (inactive).
Consider `O=C(NCc1ccc(F)cc1)[C@H]1C[C@H]2C(=O)N[C@@H](Cc3ccccc3)C(=O)N2[C@H]1c1ccc(O)cc1`, for which the composite z-score in experiment [1] is 1.12; in experiment [2], 0.949; in experiment [3], -0.185; in [4] it was -0.685; in [5] it was -0.878; in [6] it was -0.242. Besides, the composite z-score is 1.2 in experiment [7], -0.823 in experiment [9] and -0.0645 in experiment [10]. Further, the z-score in experiment [8] was 1.1 (inactive).
Regarding `Cc1ccc(S[C@]2(C(=O)NCC(F)(F)F)CC(=O)N(C(C)C)[C@@H]2c2ccc(CO)cc2I)cc1`, the composite z-score in experiment [1] was 0.163; in experiment [2] it was -0.98; in [3], -0.04; in experiment [4] it was 0.0063; in experiment [5], -0.806; in experiment [6] it was 1.08. The results for the composite z-score in experiment [7], in experiment [9] and in experiment [10] were -0.395, -0.349 and -0.374, respectively. Also, in experiment [8], the z-score was -0.0636 (inactive).
As for `CCOC(=O)[C@H]1CC=C2CC1C(=O)N1CCC[C@@H]1[C@@H]2O[Si](C)(C)C(C)(C)C` (stereo not given in full), the composite z-score in experiment [1] was -0.502; in [2], -0.0173; in [3] it was -0.221; in experiment [4] it was -0.0337; in experiment [5] it was -1.9; in [6], -0.596. In addition, the composite z-score in experiment [7] is -0.415; in experiment [9], -0.686; in experiment [10], -0.0994. Further, the z-score in [8] is -0.591 (inactive).
`COCCCNC(=O)C1N=C(c2ccc(OCCCO)cc2)N(c2ccccc2)O1` (stereo not given): the composite z-score in experiment [1] was -0.39; in experiment [2] it was 0.461; in experiment [3], 0.0038; in [4], 0.848; in experiment [5], 0.872; in [6], 0.124. In addition, the composite z-score in experiment [7] is 0.609; in [9], 0.504; in experiment [10], 0.0176. The z-score in experiment [8] is 3.02 (inactive).
Regarding `O=C1NCC(=O)N2[C@@H]1C[C@@H](C(=O)O)[C@H]2c1cccc(OCCO)c1`, the composite z-score in [1] amounted to 3.93; in experiment [2], 2.65; in experiment [3] it was 1.02; in experiment [4], 0.935; in experiment [5], 1.82; in experiment [6], 2.97. The composite z-score was found to be 1.53 in [7], 3.63 in [9] and 3.89 in [10]. In [8], the z-score is 3.17 (inactive).
On to `CN1C(=O)C2C=CC(C(O)c3cccs3)N(Nc3ccccc3)C2C1=O` (stereo not given), for which the composite z-score in experiment [1] was 0.0812; in experiment [2], 0.552; in experiment [3], -0.0628; in [4], 0.415; in experiment [5], 0.94; in [6], 1.22. The composite z-score in [7] came out at 1.4; in experiment [9], 0.388; in experiment [10] it was 0.261. Besides, the z-score in experiment [8] is -0.263 (inactive).
For `CCCCCN1CC=CC23O[C@@H]4/C=C\CCCOC(=O)C4[C@H]2C(=O)N(CCCO)[C@@H]3C1=O` (stereo not given in full), the composite z-score in experiment [1] was -0.181; in experiment [2] it was 1.14; in experiment [3], -0.156; in [4] it was 0.116; in [5] it was -0.573; in [6] it was 0.753. Also, the composite z-score in experiment [7] is 1.47; in [9] it was -0.533; in experiment [10] it was -0.11. Also, the z-score in experiment [8] was -0.16 (inactive).
With `NC(=O)[C@@H]1[C@H]2C(=O)O[C@H](c3ccccc3)[C@H](c3ccccc3)N2[C@H](c2ccc(O)cc2)[C@@]12C(=O)Nc1ccc(C#CC3(O)CCCCCC3)cc12`, the composite z-score turned out to be 0.372 in [1]; 0.167 in experiment [2]; 0.0075 in [3]; 0.244 in [4]; 0.0065 in experiment [5]; 0.959 in experiment [6]. In addition, the composite z-score in experiment [7] is 1.42; in experiment [9], -0.0686; in [10], -0.0645. In addition, in experiment [8], the z-score is 0.854 (inactive).
With `COC(=O)[C@@]1(Cc2ccc(OC)cc2)[C@H]2c3cc(C(=O)N4CCCC4)n(Cc4ccccc4)c3C[C@H]2CN1C(=O)c1ccccc1`, the composite z-score in experiment [1] was determined as 2.67; in experiment [2] it was 0.0681; in [3] it was 0.788; in [4], 0.784; in experiment [5], 1.61; in experiment [6], 1.98. The composite z-score in experiment [7] amounted to 1.36; in experiment [9], 2.34; in [10], 0.671. Further, in experiment [8], the z-score is 0.42 (inactive).
As to `O=C1O[C@H](c2ccccc2)[C@H](c2ccccc2)N2[C@H]1[C@@H](C(=O)NC[C@H](O)c1ccccc1)[C@]1(C(=O)Nc3ccccc31)[C@H]2c1ccc(OCCO)cc1`, the composite z-score in experiment [1] is 0.0809; in experiment [2] it was 0.267; in experiment [3] it was -0.039; in [4] it was 0.345; in experiment [5], 0.404; in experiment [6] it was 1.05. In addition, the composite z-score in experiment [7] came to 1.21; in experiment [9], 0.368; in experiment [10], 0.0551. For the same compound, in [8], the z-score was 1.8 (inactive).
As for `COCCOC(=O)N1C(=O)[C@@]2(c3cc(C#CC4=CCCCC4)ccc31)[C@H](C(=O)N1CCc3cc(OC)c(OC)cc3C1)[C@H]1C(=O)O[C@H](c3ccccc3)[C@H](c3ccccc3)N1[C@@H]2c1ccc(OCCO)cc1`, the composite z-score in [1] is -0.137; in [2] it was 0.492; in experiment [3] it was -0.0094; in [4], 0.599; in experiment [5], 1.1; in experiment [6], 0.101. In addition, the composite z-score was 1.21 in experiment [7], 0.533 in experiment [9] and -0.0121 in experiment [10]. Besides, the z-score in [8] was 0.235 (inactive).
